# The panel holds about 79,000 compounds, 15% with a hit somewhere; the sample as a whole holds those more often. Values without a mark were called inactive. The source made the active and inactive calls. Cut-off read from the data, not from the text of the source: active = growth inhibition above about 70%; inactive = the rest.
# Experiments:
# [1] = NCI Yeast Anticancer Drug Screen. Data for the rad50 strain (AID 155);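 note: 0% = growth of vehicle-only cultures of the same strain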; conditions: S. cerevisiae rad50 strain growth inhibition, hits give high values
# In short: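 Readout: growth inhibition relative to vehicle-treated cultures. Compound exposure was carried out in a genetically defined yeast strain deficient in DNA damage repair.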
# [2] = NCI Yeast Anticancer Drug Screen. Data for the mec2-1 strain (AID 157); conditions: S. cerevisiae mec2-1 strain, hits give high values
# In short: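 Readout is yeast growth inhibition, normalised to vehicle-treated controls, in the mec2-1 strain exposed to compound.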
# [3] = NCI Yeast Anticancer Drug Screen. Data for the sgs1 mgt1 strain (AID 161);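 note: 0% = growth of cultures given vehicle only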; conditions: S. cerevisiae sgs1 mgt1 strain, hits give high values
# In short: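 Compounds are added to genetically altered yeast, and growth is compared with cultures given vehicle alone to give percent inhibition.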
# [4] = NCI Yeast Anticancer Drug Screen. Data for the cln2 rad14 strain (AID 165);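 note: 0% = growth equal to vehicle treated cultures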; conditions: S. cerevisiae cln2 rad14 strain, hits give high values
# In short: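 Relative to vehicle controls, growth inhibition of compound-treated cln2 rad14 yeast was recorded.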
# [5] = NCI Yeast Anticancer Drug Screen. Data for the bub3 strain (AID 167); conditions: S. cerevisiae bub3 mutant strain, hits give high values
# In short: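 Readout: yeast growth inhibition, expressed relative to vehicle-only wells. The test organism is a mutant strain from a panel with lesions in DNA repair or checkpoint genes.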
# [6] = NCI Yeast Anticancer Drug Screen. Data for the mlh1 rad18 strain (AID 175); conditions: S. cerevisiae mlh1 rad18 strain growth inhibition, hits give high values
# In short: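 Test agents were incubated with a yeast strain of defined genotype (DNA damage repair defect). Inhibition of growth was derived by comparison with vehicle-exposed cultures.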
# [7] = at 5.0 µM (retest, dose inferred, filed as 0.5)
# [8] = at 50.0 µM (retest, dose inferred, filed as 5.0)
SMILES,"growth inhibition [1, 7]","growth inhibition [1, 8]",growth inhibition ([1]; at 50.0 µM),"growth inhibition [2, 7]","growth inhibition [2, 8]",growth inhibition ([2]; at 50.0 µM),"growth inhibition [3, 7]","growth inhibition [3, 8]",growth inhibition ([3]; at 50.0 µM),"growth inhibition [4, 7]","growth inhibition [4, 8]",growth inhibition ([4]; at 50.0 µM),"growth inhibition [5, 7]","growth inhibition [5, 8]",growth inhibition ([5]; at 50.0 µM),"growth inhibition [6, 7]","growth inhibition [6, 8]",growth inhibition ([6]; at 50.0 µM)
O=C(Nc1ccc(C(=O)Nc2ccc3c(O)cc(S(=O)(=O)O)cc3c2)cc1)c1ccccc1,0%,-2%,25.8%,2%,34%,-5.7%,2%,21%,25.8%,1%,-13%,1.4%,0%,-6%,1.15%,19%,6%,47%
CCC(C)C(C(=O)NOC(=O)c1ccccc1)/C(N)=N/OC(=O)c1ccccc1 (stereo not given),89% (active),99% (active),99.5% (active),83% (active),100% (active),98.3% (active),96% (active),99% (active),99.6% (active),87% (active),99% (active),99.5% (active),91% (active),99% (active),99.4% (active),97% (active),99% (active),98.9% (active)
Cc1ccc(-c2oc(C=Nc3ccccc3)c([N+](=O)[O-])c2-c2ccc(C)cc2)cc1,11%,72% (active),73.3% (active),13%,70% (active),64.5%,26%,73% (active),70.9% (active),36%,74% (active),42.2%,46%,95% (active),41.7%,52%,91% (active),75.8% (active)
CC/C=C(\C)CC(C)O (stereo not given),-3%,16%,64.9%,-4%,3%,43.8%,-3%,18%,77.6% (active),1%,9%,59.7%,1%,-5%,57%,-3%,8%,54.9%
C#CCN1CCN(C(=S)N/N=C(\C)c2ccccn2)CC1,22%,99% (active),99.5% (active),19%,100% (active),99.7% (active),20%,100% (active),99.5% (active),21%,99% (active),99.4% (active),14%,99% (active),99.3% (active),52%,100% (active),99.3% (active)
N#CCCN(C(=S)Nc1ccc(Cl)c(Cl)c1)C1CCCCC1,2%,91% (active),78.9% (active),0%,91% (active),79.7% (active),2%,90% (active),86.3% (active),-1%,83% (active),71.9% (active),2%,88% (active),79.2% (active),3%,90% (active),75.1% (active)
O=C(Nc1ccc(Cl)cc1)Nc1nnc(/C=C/c2ccc(Cl)c(Cl)c2)o1,-1%,-4%,-6.15%,1%,-91%,19.4%,-1%,0%,3.6%,1%,-4%,-14.2%,-44%,7%,-4.75%,1%,-16%,-12.1%
COc1cc(NCC(C#N)C#N)ccc1N=Nc1ccc(Cl)cc1,-5%,58%,86.2% (active),-2%,67%,70.8% (active),4%,72% (active),85.3% (active),-7%,46%,76.8% (active),-23%,87% (active),79.5% (active),-37%,81% (active),82.7% (active)
Cc1nn(C(=O)c2ccccc2O)c2c1C(c1ccc3ccccc3c1O)SC(N)=N2 (stereo not given),8%,97% (active),97.1% (active),0%,95% (active),92.5% (active),-4%,96% (active),96.8% (active),-9%,59%,92.1% (active),-13%,97% (active),97.8% (active),9%,98% (active),97.7% (active)
COC(=O)C1c2cc(C)ccc2-c2ccc(C)cc21,31%,2%,13.6%,3%,-17%,13.3%,0%,23%,2.95%,-14%,8%,30.2%,-10%,18%,6.75%,4%,26%,49.5%
NC(=O)NOC(=O)c1ccccc1,42%,97% (active),85.3% (active),6%,97% (active),87.5% (active),18%,95% (active),87.4% (active),-7%,96% (active),86.8% (active),-4%,95% (active),79.2% (active),21%,97% (active),96.8% (active)
COC(=Nc1ccccc1)SSC(C)C,23%,77% (active),84.5% (active),19%,57%,86.8% (active),38%,87% (active),81.6% (active),38%,66%,46.4%,46%,92% (active),86.2% (active),21%,64%,85.5% (active)
Cc1cc(C)nc(NS(=O)(=O)c2ccc(Nc3c4ccccc4nc4c(C(=O)NC(CO)(CO)CO)cccc34)cc2)n1,-11%,26%,81.8% (active),4%,-2%,-6.1%,0%,-8%,4.9%,39%,-2%,42.4%,4%,12%,4.45%,-3%,4%,-8.4%
CCCCCCCCCCCCNC(=O)c1ccc[n+](Cc2ccc(Cl)c(Cl)c2)c1,99% (active),98% (active),99% (active),100% (active),99% (active),99% (active),99% (active),98% (active),98.8% (active),99% (active),99% (active),98.2% (active),98% (active),98% (active),97.8% (active),99% (active),99% (active),98.7% (active)
CCCCCCC[CH2][Sn]([CH2]CCCCCCC)([O]c1cccc2cccnc12)[O]c1cccc2cccnc12,21%,21%,89.7% (active),18%,18%,87.7% (active),14%,14%,89.7% (active),9%,9%,85.4% (active),4%,4%,90.1% (active),10%,10%,86.3% (active)
CCCCNCc1c(O)ccc2ccccc12,14%,99% (active),99.1% (active),3%,99% (active),99.2% (active),17%,99% (active),99.1% (active),10%,98% (active),95.8% (active),21%,99% (active),99% (active),36%,99% (active),99.2% (active)
Oc1ccc(N=Nc2ccccc2)cc1,13%,97% (active),98.5% (active),5%,99% (active),99.5% (active),-6%,64%,99.3% (active),-1%,98% (active),98.1% (active),4%,98% (active),98.8% (active),9%,98% (active),99.2% (active)
CC(C)O[C@H]1N(C2CC(N=[N+]=[N-])C(CO)O2)C(=O)NC(=O)[C@]1(C)Br (stereo not given in full),14%,48%,87.1% (active),-6%,57%,91.2% (active),0%,56%,90.5% (active),4%,37%,89% (active),-7%,40%,90.5% (active),-4%,63%,91.1% (active)
C[N+](C)([O-])CCC=C1c2ccccc2CCc2ccccc21,10%,46%,62.5%,12%,9%,28.4%,-2%,33%,7.75%,-20%,21%,12.5%,3%,33%,73.5% (active),4%,33%,33.5%
O=C1OC(c2cccc(Cl)c2)Sc2ccccc21 (stereo not given),2%,86% (active),51.7%,0%,60%,19.4%,-12%,56%,36.2%,-7%,47%,-16.7%,26%,94% (active),83.2% (active),0%,78% (active),37.6%

# Reference: PubChem BioAssay (NCI)
